Several values for one entry are separate records, joined by “and”; a condition that tells them apart may be missing. Equal entries are not always repeated. Activity calls are given as the source filed them. The calls were made as follows: active = hit-call score of the fitted dose curve at least 0.9, where 1 is the maximum; inactive = score below 0.9.
Experiment: BSK_BE3C_SRB: Viability Assessment in the BioMAP Diversity Plus: BE3C Assay (AID 2283028);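 as to AC50: fitted both ways so AC50 may mark signal gain or loss versus DMSO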
Details: primary human bronchial epithelial cells
Method: BSK_BE3C is a cell-based, multiplexed-readout assay that uses bronchial epithelial cell, a human lung primary cell, with measurements taken at 24 hours after chemical dosing in a 96-well plate.BSK_BE3C_SRB is an assay component measured in the BSK_BE3C assay. It measures 0.1% sulforhodamine related to cell death using Sulforhodamine staining technology.Data from the assay component BSK_BE3C_SRB was analyzed into 1 assay endpoint. This assay endpoint, BSK_BE3C_SRB, was analyzed with bidirectional fitting relative to DMSO as the negative control and baseline of activity. Using a type of viability reporter, gain or loss-of-signal activity can be used to understand changes in the signaling. Furthermore, this assay endpoint can be referred to as a primary readout, because this assay has produced multiple assay endpoints where this one serves a signaling function. To generalize the intended target to other relatable targets, this assay endpoint is annotated to the cell morphology intended target family, where the subfamily is cell conformation.
The levels of cell surface (or secreted, indicated by the prefix "s") biomarker endpoints were measured by ELISA. Overt cytotoxicity to cells in confluent adherent cultures (all systems other than the BT system) was assessed by measuring total protein levels using sulforhodamine B (SRB) staining in parallel cultures at the time of biomarker measurements, indicated as SRB endpoints. For proliferation assays for adherent cell types, individual cell types are cultured at sub-confluence and relative cell numbers quantified by SRB staining at time points optimized for each system (48 h: 3C and CASM3C systems; 72 h: BT and HDF3CGF systems; 96 h: SAg system). SRB was performed by staining cells with 0.1% SRB after fixation with 10% TCA and reading wells at 560 nm.Viability and proliferation of PBMC (T cells) was quantified by Alamar Blue reduction for the SAg and BT systems. For PBMC viability (referred to as PBMC Cytotoxicity within the assay endpoint names), cells were plated (75,000/well in a 96-well plate) and then chemical samples added for 1 h before addition of activators, SEB and TSST-1 (20 ng/mL final concentration each). Cells were incubated for 90 h. Then, Alamar Blue (20 uL/well) (Invitrogen, Cat DAL1100) was added for 6 h, and the plates were read with a fluorescence microplate reader at 546/580 nm (excitation/emission). For PBMC proliferation, cells were plated and activated as above but incubated for only 16 h prior to addition of Alamar Blue. Plates were read after 6 h.
With `O=C(c1ccccc1)c1ccc(O)cc1O` the outcome was “inactive”.
For `FC(F)(F)C(F)(F)C(F)(F)C(F)(F)C(F)(F)C(F)(F)C(F)(F)CCI`, the outcome was “inactive”.
With `NS(=O)(=O)C(F)(F)C(F)(F)C(F)(F)C(F)(F)C(F)(F)C(F)(F)F` the outcome was “inactive”.
With `CCOC(C=C(C)CCC=C(C)C)OCC` the outcome was “inactive”.
In the case of `C[C@]12CC[C@H]3C(=CCc4cc(O)ccc43)[C@@H]1CCC2=O`, the outcome is reported as “inactive”.
With `CCN(CC)c1ccc(C=O)c(O)c1` the outcome was “inactive”.
For `CCOC(=O)CC(=O)C(F)(F)C(F)(F)F`, the outcome was “inactive”.
For `COC(F)(C(F)F)C(F)(F)F` (stereo not given), the outcome was “inactive”.
In the case of `O=C1C=CC(=O)N1c1ccc(Cc2ccc(N3C(=O)C=CC3=O)cc2)cc1`, the AC50 is reported as 3.04 µM (active).
In the case of `O=C(Cl)C(F)(F)C(F)(F)C(F)(F)C(F)(F)C(F)(F)C(F)(F)F`, the outcome is reported as “inactive”.
With `O=C(O)CCC(F)(F)C(F)(F)C(F)(F)C(F)(F)C(F)(F)C(F)(F)C(F)(F)F` the outcome was “inactive”.
With `FC(F)(F)C(F)(F)C(F)(F)CC1CO1` (stereo not given) the outcome was “inactive”.
In the case of `O=C1c2c(O)ccc(Nc3ccc(CCO)cc3)c2C(=O)c2c([N+](=O)[O-])ccc(O)c21`, the outcome is reported as “inactive”.
In the case of `NC(=O)C(F)(F)C(F)(F)C(F)(F)C(F)(F)C(F)(F)C(F)(F)C(F)(F)F`, the outcome is reported as “inactive”.
In the case of `CC1=CC2C3C=CC(C3)C2C1C` (stereo not given), the outcome is reported as “inactive”.
With `O=S(=O)(OCC(F)(F)F)C(F)(F)C(F)(F)C(F)(F)C(F)(F)F` the outcome was “inactive”.
In the case of `OCCCC(F)(F)C(F)(F)C(F)(F)C(F)(F)C(F)(F)C(F)(F)C(F)(F)C(F)(F)F`, the AC50 is reported as 51.9 µM (active) and 48.7 µM (active).
In the case of `O=S(=O)(Cl)C(F)(F)C(F)(F)C(F)(F)C(F)(F)C(F)(F)C(F)(F)C(F)(F)C(F)(F)F`, the AC50 is reported as 43.9 µM (active) and 30.7 µM (active).
For `CC(C)(C)c1cc(CCC(=O)NCCCCCCNC(=O)CCc2cc(C(C)(C)C)c(O)c(C(C)(C)C)c2)cc(C(C)(C)C)c1O`, the outcome was “inactive”.
For `FC(F)(F)C(F)(F)C(F)(F)C(F)(F)C(F)(F)C(F)(F)CC[Si](Cl)(Cl)Cl`, the outcome was “inactive”.
With `Cc1cc(C)c(O)c(C(C)(C)C)c1` the AC50 was 32 µM (active).
For `NC(O)(C(F)(F)F)C(F)(F)F`, the outcome was “inactive”.
With `CCN=C1C=CC(=C(c2ccc(N(CC)CC)cc2)c2ccc(N(CC)CC)cc2)c2ccccc21` the outcome was “inactive”.
In the case of `CCN(CC)c1ccc2c(c1)Oc1cc(N(CC)CC)ccc1C21OC(=O)c2ccccc21`, the outcome is reported as “inactive”.
In the case of `CO[Si](C)(CCC(F)(F)C(F)(F)C(F)(F)C(F)(F)C(F)(F)C(F)(F)F)OC`, the outcome is reported as “inactive”.
With `Cc1ccc(O)c(-n2nc3ccccc3n2)c1` the outcome was “inactive”.
In the case of `O=C(F)C1(F)C(F)(F)C(F)(F)C(F)(F)C(F)(F)C1(F)F`, the outcome is reported as “inactive”.
For `CCN(CC)c1ccc(C=O)cc1`, the outcome was “inactive”.
With `C=C(C)C(=O)OCC(F)(F)C(F)(F)C(F)(F)C(F)F` the outcome was “inactive”.
For `Cc1ccc(S(=O)(=O)C(I)I)cc1`, the AC50 was 5.15 µM (active).
In the case of `OCC(F)(F)C(F)(F)C(F)(F)C(F)(F)C(F)(F)C(F)(F)C(F)(F)C(F)(F)CO`, the outcome is reported as “inactive”.
For `O=C(Cl)C(F)(F)C(F)(F)C(F)(F)C(F)(F)C(F)(F)C(F)(F)C(F)(F)F`, the outcome was “inactive”.
In the case of `NCC(F)(F)C(F)(F)C(F)(F)C(F)(F)C(F)(F)C(F)(F)C(F)(F)C(F)(F)F`, the outcome is reported as “inactive”.
In the case of `NC(=O)C(F)(F)C(F)(F)C(F)(F)F`, the outcome is reported as “inactive”.
In the case of `C=CC(=O)OCC(F)(F)C(F)(F)C(F)(F)C(F)(F)C(F)(F)C(F)(F)C(F)(F)C(F)F`, the outcome is reported as “inactive”.
For `C=CC(=O)OCC(F)(F)C(F)(F)C(F)(F)COC(=O)C=C`, the outcome was “inactive”.
For `O=C=NCc1cccc(CN=C=O)c1`, the outcome was “inactive”.
In the case of `Cc1cc(O)c(C(C)(C)C)cc1C(C)(C)C`, the AC50 is reported as 5.9 µM (active).
With `C[Si](Cl)(Cl)CCC(F)(F)C(F)(F)C(F)(F)C(F)(F)C(F)(F)C(F)(F)F` the outcome was “inactive”.
With `OCC(O)CC(F)(F)C(F)(F)C(F)(F)C(F)(F)C(F)(F)C(F)(F)C(F)(F)C(F)(F)F` (stereo not given) the outcome was “inactive”.

Source: PubChem BioAssay (EPA / NIEHS)
